{"source": "ChEMBL document CHEMBL1157539", "about": "“Thousands of chemical starting points for antimalarial lead identification” (Nature, 2010)", "type_in_all_cases": "functional", "key": {"Plasmodium falciparum [1]": {"tested_on": "Plasmodium falciparum", "assay": "GSK_TCMDC: Inhibition of Plasmodium falciparum 3D7 in whole red blood cells, using parasite LDH activity as an index of growth. Test compounds present at 2uM"}, "Plasmodium falciparum [2]": {"tested_on": "Plasmodium falciparum", "assay": "GSK_TCMDC: Inhibition of Plasmodium falciparum Dd2 in whole red blood cells, using parasite LDH activity as an index of growth. Test compounds present at 2uM"}, "HepG2": {"tested_on": "HepG2", "assay": "GSK_TCMDC: Percent inhibition of human HepG2 cell line. Test compounds present at 10uM."}}}
{"molecule": "Cc1ccc2nc3sc(C(=O)NCCCN4CCC(N5CCCCC5)CC4)cc3cc2c1", "values": [{"measurement": "Inhibition", "setting": "Plasmodium falciparum [1]", "value": 100, "unit": "%"}, {"measurement": "Inhibition", "setting": "Plasmodium falciparum [2]", "value": 71, "unit": "%"}, {"measurement": "Inhibition", "setting": "HepG2", "value": 11, "unit": "%"}]}
{"molecule": "Cl.c1ccc2ncc(CNCCCCCCCCNCc3cnc4ccccc4c3)cc2c1", "values": [{"measurement": "Inhibition", "setting": "Plasmodium falciparum [1]", "value": 88, "unit": "%"}, {"measurement": "Inhibition", "setting": "Plasmodium falciparum [2]", "value": 4, "unit": "%"}, {"measurement": "Inhibition", "setting": "HepG2", "value": 8, "unit": "%"}]}
{"molecule": "CN(C)c1nc(NCc2ccccc2)nc(N/N=C/c2cc([N+](=O)[O-])ccc2O)n1", "values": [{"measurement": "Inhibition", "setting": "Plasmodium falciparum [1]", "value": 100, "unit": "%"}, {"measurement": "Inhibition", "setting": "Plasmodium falciparum [2]", "value": 90, "unit": "%"}, {"measurement": "Inhibition", "setting": "HepG2", "value": 48, "unit": "%"}]}
{"molecule": "CN(C)Cc1ccc(-c2cc3ncnc(Nc4ccc(OCc5cccc(F)c5)c(Cl)c4)c3s2)[nH]1", "values": [{"measurement": "Inhibition", "setting": "Plasmodium falciparum [1]", "value": 99, "unit": "%"}, {"measurement": "Inhibition", "setting": "Plasmodium falciparum [2]", "value": 87, "unit": "%"}, {"measurement": "Inhibition", "setting": "HepG2", "value": 53, "unit": "%"}]}
{"molecule": "C=CCn1c(SCC(=O)Nc2cc(Cl)ccc2Cl)nc2sc(C)cc2c1=O", "values": [{"measurement": "Inhibition", "setting": "Plasmodium falciparum [1]", "value": 97, "unit": "%"}, {"measurement": "Inhibition", "setting": "Plasmodium falciparum [2]", "value": 96, "unit": "%"}, {"measurement": "Inhibition", "setting": "HepG2", "value": 8, "unit": "%"}]}
{"molecule": "Cc1nnc(N2C(=N)SC(=Cc3ccc(-c4ccc(OC(F)(F)F)cc4)o3)C2=O)s1", "values": [{"measurement": "Inhibition", "setting": "Plasmodium falciparum [1]", "value": 85, "unit": "%"}, {"measurement": "Inhibition", "setting": "Plasmodium falciparum [2]", "value": 58, "unit": "%"}, {"measurement": "Inhibition", "setting": "HepG2", "value": 37, "unit": "%"}]}
{"molecule": "O=C(Nc1cccc(CN2CCN(C(=O)c3cccc(Cl)c3)CC2)c1)c1cccs1.O=C(O)C(F)(F)F", "values": [{"measurement": "Inhibition", "setting": "Plasmodium falciparum [1]", "value": 94, "unit": "%"}, {"measurement": "Inhibition", "setting": "Plasmodium falciparum [2]", "value": 94, "unit": "%"}, {"measurement": "Inhibition", "setting": "HepG2", "value": 17, "unit": "%"}]}
{"molecule": "Cc1ccc(Nc2nccc(Nc3ccc4c(c3)nc(Nc3cc(C(C)(C)C)on3)n4C)n2)cc1S(C)(=O)=O", "values": [{"measurement": "Inhibition", "setting": "Plasmodium falciparum [1]", "value": 100, "unit": "%"}, {"measurement": "Inhibition", "setting": "Plasmodium falciparum [2]", "value": 99, "unit": "%"}, {"measurement": "Inhibition", "setting": "HepG2", "value": 30, "unit": "%"}]}
{"molecule": "O=C(O)C(F)(F)F.O=c1ccc2ccc(F)c3c2n1CC3CN1CCC(NCc2cccc(-c3cccs3)c2)CC1", "note": "(stereo not drawn)", "values": [{"measurement": "Inhibition", "setting": "Plasmodium falciparum [1]", "value": 100, "unit": "%"}, {"measurement": "Inhibition", "setting": "Plasmodium falciparum [2]", "value": 75, "unit": "%"}, {"measurement": "Inhibition", "setting": "HepG2", "value": 17, "unit": "%"}]}
{"molecule": "O=C(O)C(F)(F)F.O=S(=O)(NCCN1CCCC1)c1cccc(-c2ccc(CNCc3ccccc3)cc2)c1", "values": [{"measurement": "Inhibition", "setting": "Plasmodium falciparum [1]", "value": 95, "unit": "%"}, {"measurement": "Inhibition", "setting": "Plasmodium falciparum [2]", "value": 41, "unit": "%"}, {"measurement": "Inhibition", "setting": "HepG2", "value": 54, "unit": "%"}]}
{"molecule": "COc1nc2c(CCN3CCC(NCc4ccc5c(c4)NC(=O)CO5)CC3)c(Cl)cnc2cc1F.Cl", "values": [{"measurement": "Inhibition", "setting": "Plasmodium falciparum [1]", "value": 99, "unit": "%"}, {"measurement": "Inhibition", "setting": "Plasmodium falciparum [2]", "value": 21, "unit": "%"}, {"measurement": "Inhibition", "setting": "HepG2", "value": 15, "unit": "%"}]}
{"molecule": "O=C(Nc1ccc(C(F)(F)F)cc1)Nc1cccc([N+](=O)[O-])c1", "values": [{"measurement": "Inhibition", "setting": "Plasmodium falciparum [1]", "value": 100, "unit": "%"}, {"measurement": "Inhibition", "setting": "Plasmodium falciparum [2]", "value": 98, "unit": "%"}, {"measurement": "Inhibition", "setting": "HepG2", "value": 20, "unit": "%"}]}
{"molecule": "COc1ccc2[nH]c(C)cc(=NN=Cc3ccncc3)c2c1", "values": [{"measurement": "Inhibition", "setting": "Plasmodium falciparum [1]", "value": 100, "unit": "%"}, {"measurement": "Inhibition", "setting": "Plasmodium falciparum [2]", "value": 68, "unit": "%"}, {"measurement": "Inhibition", "setting": "HepG2", "value": 6, "unit": "%"}]}
{"molecule": "Cc1cc(F)ccc1Nc1nc(N(C)c2ccccc2)c2cc(OCCCN(C)C)ccc2n1", "values": [{"measurement": "Inhibition", "setting": "Plasmodium falciparum [1]", "value": 100, "unit": "%"}, {"measurement": "Inhibition", "setting": "Plasmodium falciparum [2]", "value": 49, "unit": "%"}, {"measurement": "Inhibition", "setting": "HepG2", "value": 31, "unit": "%"}]}
{"molecule": "COc1ccc(OC)c(NC(=O)CSc2nc(-c3ccccc3Cl)ns2)c1", "values": [{"measurement": "Inhibition", "setting": "Plasmodium falciparum [1]", "value": 95, "unit": "%"}, {"measurement": "Inhibition", "setting": "Plasmodium falciparum [2]", "value": 32, "unit": "%"}, {"measurement": "Inhibition", "setting": "HepG2", "value": 0, "unit": "%"}]}
{"molecule": "O=C(Nc1ccc(Cl)cc1)Nc1ccc2nonc2c1", "values": [{"measurement": "Inhibition", "setting": "Plasmodium falciparum [1]", "value": 94, "unit": "%"}, {"measurement": "Inhibition", "setting": "Plasmodium falciparum [2]", "value": 77, "unit": "%"}, {"measurement": "Inhibition", "setting": "HepG2", "value": 0, "unit": "%"}]}
{"molecule": "CCc1cccc2c(C#N)cn(CC(=O)NCCc3ccccc3)c12", "values": [{"measurement": "Inhibition", "setting": "Plasmodium falciparum [1]", "value": 95, "unit": "%"}, {"measurement": "Inhibition", "setting": "Plasmodium falciparum [2]", "value": 64, "unit": "%"}, {"measurement": "Inhibition", "setting": "HepG2", "value": 1, "unit": "%"}]}
{"molecule": "O=C(Nc1ccc(OC2CCN(Cc3ccc(F)cc3)CC2)c(Cl)c1)c1ccco1.O=C(O)C(F)(F)F", "values": [{"measurement": "Inhibition", "setting": "Plasmodium falciparum [1]", "value": 95, "unit": "%"}, {"measurement": "Inhibition", "setting": "Plasmodium falciparum [2]", "value": 95, "unit": "%"}, {"measurement": "Inhibition", "setting": "HepG2", "value": 2, "unit": "%"}]}
{"molecule": "NS(=O)(=O)c1cccc(Nc2nccc(-c3c(-c4cccc(NC(=O)c5c(F)cccc5F)c4)nn4ccccc34)n2)c1", "values": [{"measurement": "Inhibition", "setting": "Plasmodium falciparum [1]", "value": 98, "unit": "%"}, {"measurement": "Inhibition", "setting": "Plasmodium falciparum [2]", "value": 97, "unit": "%"}, {"measurement": "Inhibition", "setting": "HepG2", "value": 81, "unit": "%"}]}
{"molecule": "O=C(NC1CCCCC1)N(Cc1ccc(-c2ccc(CNC3CCCC3)cc2)cc1)C1CCN(Cc2ccccc2)CC1.O=C(O)C(F)(F)F", "values": [{"measurement": "Inhibition", "setting": "Plasmodium falciparum [1]", "value": 99, "unit": "%"}, {"measurement": "Inhibition", "setting": "Plasmodium falciparum [2]", "value": 86, "unit": "%"}, {"measurement": "Inhibition", "setting": "HepG2", "value": 31, "unit": "%"}]}
{"molecule": "Cc1ccc([S+]([O-])Cc2ccc(Cl)cc2)cc1", "note": "(stereo not drawn)", "values": [{"measurement": "Inhibition", "setting": "Plasmodium falciparum [1]", "value": 98, "unit": "%"}, {"measurement": "Inhibition", "setting": "Plasmodium falciparum [2]", "value": 5, "unit": "%"}, {"measurement": "Inhibition", "setting": "HepG2", "value": 8, "unit": "%"}]}
{"molecule": "CC(=O)Nc1ncc(C(=O)Nc2cccc(-c3ccc(-c4nc5cccc(C)c5[nH]4)cc3)c2)s1", "values": [{"measurement": "Inhibition", "setting": "Plasmodium falciparum [1]", "value": 100, "unit": "%"}, {"measurement": "Inhibition", "setting": "Plasmodium falciparum [2]", "value": 78, "unit": "%"}, {"measurement": "Inhibition", "setting": "HepG2", "value": 69, "unit": "%"}]}
{"molecule": "CN1CCN(Cc2ccc(-c3cc4nccc(Nc5ccc(Oc6ccccc6)cc5)c4cc3Cl)o2)CC1", "values": [{"measurement": "Inhibition", "setting": "Plasmodium falciparum [1]", "value": 100, "unit": "%"}, {"measurement": "Inhibition", "setting": "Plasmodium falciparum [2]", "value": 99, "unit": "%"}, {"measurement": "Inhibition", "setting": "HepG2", "value": 3, "unit": "%"}]}
{"molecule": "CCCCCOc1ccc(C=NNc2nc(O)cc(-c3ccccc3)n2)cc1", "values": [{"measurement": "Inhibition", "setting": "Plasmodium falciparum [1]", "value": 88, "unit": "%"}, {"measurement": "Inhibition", "setting": "Plasmodium falciparum [2]", "value": 86, "unit": "%"}, {"measurement": "Inhibition", "setting": "HepG2", "value": 0, "unit": "%"}]}
{"molecule": "CCOc1ccc2[nH]c(C)cc(=NN=Cc3ccc(Cl)cc3)c2c1", "values": [{"measurement": "Inhibition", "setting": "Plasmodium falciparum [1]", "value": 100, "unit": "%"}, {"measurement": "Inhibition", "setting": "Plasmodium falciparum [2]", "value": 100, "unit": "%"}, {"measurement": "Inhibition", "setting": "HepG2", "value": 0, "unit": "%"}]}
{"molecule": "COc1ccc(O)c(C(=O)c2cnc3c(c2)c(-c2ccc(F)cc2)c(C#N)c(=O)n3C)c1", "values": [{"measurement": "Inhibition", "setting": "Plasmodium falciparum [1]", "value": 92, "unit": "%"}, {"measurement": "Inhibition", "setting": "Plasmodium falciparum [2]", "value": 14, "unit": "%"}, {"measurement": "Inhibition", "setting": "HepG2", "value": 7, "unit": "%"}]}
{"molecule": "CCCCOc1ccc(N2C(N)=NC(N)=NC2(C)C)cc1.Cl", "values": [{"measurement": "Inhibition", "setting": "Plasmodium falciparum [1]", "value": 97, "unit": "%"}, {"measurement": "Inhibition", "setting": "Plasmodium falciparum [2]", "value": 3, "unit": "%"}, {"measurement": "Inhibition", "setting": "HepG2", "value": 16, "unit": "%"}]}
{"molecule": "CC(Cc1ccc(NS(=O)(=O)c2ccc(CC(C)NCCc3cccc(Cl)c3)cc2)cc1)NCCc1cccc(Cl)c1", "note": "(stereo not drawn)", "values": [{"measurement": "Inhibition", "setting": "Plasmodium falciparum [1]", "value": 100, "unit": "%"}, {"measurement": "Inhibition", "setting": "Plasmodium falciparum [2]", "value": 38, "unit": "%"}, {"measurement": "Inhibition", "setting": "HepG2", "value": 12, "unit": "%"}]}
{"molecule": "Cn1cnc(CCNC(=O)c2ccc(-c3cccc(-c4nc5cc(C(F)(F)F)ccc5[nH]4)c3)cc2)c1", "values": [{"measurement": "Inhibition", "setting": "Plasmodium falciparum [1]", "value": 100, "unit": "%"}, {"measurement": "Inhibition", "setting": "Plasmodium falciparum [2]", "value": 93, "unit": "%"}, {"measurement": "Inhibition", "setting": "HepG2", "value": 25, "unit": "%"}]}
{"molecule": "Cc1ccc(Cc2c(C)nc3nc(N)nc(N)c3c2C)cc1.Cl", "values": [{"measurement": "Inhibition", "setting": "Plasmodium falciparum [1]", "value": 93, "unit": "%"}, {"measurement": "Inhibition", "setting": "Plasmodium falciparum [2]", "value": 1, "unit": "%"}, {"measurement": "Inhibition", "setting": "HepG2", "value": 60, "unit": "%"}]}
{"molecule": "CCOC(=O)CN(c1ccc(Br)cc1OCCOc1cc(Br)ccc1N(CC(=O)OCC)C(C)C(=O)OCC)C(C)C(=O)OCC", "note": "(stereo not drawn)", "values": [{"measurement": "Inhibition", "setting": "Plasmodium falciparum [1]", "value": 94, "unit": "%"}, {"measurement": "Inhibition", "setting": "Plasmodium falciparum [2]", "value": 6, "unit": "%"}, {"measurement": "Inhibition", "setting": "HepG2", "value": 0, "unit": "%"}]}
